USP8 block: human USP8 deubiquitinase inhibition; P40818; inhibition, % at 20 µM; hit rate 4.2% among 47,000; purified USP8, Ub-rhodamine cleavage fluorescence, 30 min
USP28 inh: human USP28 deubiquitinase inhibition | Q96RU2 | purified USP28, Ub-rhodamine cleavage fluorescence, 30 min | inhibition, % at 25 µM | hit rate 3% among 47,000
Target sequence (Q96RU2 whole entry, looked up): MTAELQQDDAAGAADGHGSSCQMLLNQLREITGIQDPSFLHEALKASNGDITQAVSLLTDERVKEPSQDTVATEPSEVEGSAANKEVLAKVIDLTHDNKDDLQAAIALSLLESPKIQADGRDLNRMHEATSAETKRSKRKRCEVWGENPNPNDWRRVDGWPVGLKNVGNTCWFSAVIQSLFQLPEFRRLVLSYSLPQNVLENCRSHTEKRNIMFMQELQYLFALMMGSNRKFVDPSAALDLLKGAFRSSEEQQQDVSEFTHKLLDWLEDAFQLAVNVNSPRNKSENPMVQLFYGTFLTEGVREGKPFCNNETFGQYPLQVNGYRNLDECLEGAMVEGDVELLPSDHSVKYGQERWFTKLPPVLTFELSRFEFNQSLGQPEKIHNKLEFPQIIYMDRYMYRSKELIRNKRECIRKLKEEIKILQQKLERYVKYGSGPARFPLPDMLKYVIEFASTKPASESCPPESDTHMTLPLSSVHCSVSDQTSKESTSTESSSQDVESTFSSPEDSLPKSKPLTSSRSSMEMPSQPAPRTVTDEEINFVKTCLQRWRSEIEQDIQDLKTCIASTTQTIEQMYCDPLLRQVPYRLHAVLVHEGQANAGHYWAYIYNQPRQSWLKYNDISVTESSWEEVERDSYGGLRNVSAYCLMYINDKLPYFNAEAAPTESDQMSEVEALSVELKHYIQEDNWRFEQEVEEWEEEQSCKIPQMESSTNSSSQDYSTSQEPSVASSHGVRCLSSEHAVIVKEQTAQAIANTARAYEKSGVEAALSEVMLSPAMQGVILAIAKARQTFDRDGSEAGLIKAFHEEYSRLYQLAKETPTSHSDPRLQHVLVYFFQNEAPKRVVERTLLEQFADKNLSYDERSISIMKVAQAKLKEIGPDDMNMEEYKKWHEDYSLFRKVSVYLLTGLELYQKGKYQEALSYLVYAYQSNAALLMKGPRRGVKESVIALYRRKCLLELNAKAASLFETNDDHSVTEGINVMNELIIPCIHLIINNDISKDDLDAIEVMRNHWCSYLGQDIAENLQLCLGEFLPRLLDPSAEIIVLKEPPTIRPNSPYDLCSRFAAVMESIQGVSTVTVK
USP30 inh: blocks human USP30 ubiquitin-rhodamine cleavage; hit rate 5.3% among 47,000; purified USP30, Ub-rhodamine cleavage fluorescence; inhibition, % at 25 µM; Q70CQ3
USP10 block: inhibitors of human USP10 deubiquitinase; Q14694; purified USP10, Ub-rhodamine fluorescence, 60 min; inhibition, % at 20 µM; hit rate 1.1% among 47,000
USP17 inh: blocks human USP17 ubiquitin-rhodamine cleavage; A8MUK1; purified USP17, Ub-rhodamine cleavage fluorescence, 3 h; inhibition, % at 50 µM; hit rate 6.5% among 47,000; AID 1645855
Of the large screens only hits and unclear results are named; the others gave an inactive call. Sampled rows, rich in hits. Any-hit rate of the full collection: about 13%. Rule as the data show it: active = inhibition above about 30%; inactive = the rest.

O=C(Cn1c(=O)[nH]c2ccccc2c1=O)N1CCN(c2ccccc2F)CC1	USP30 inh 32
CC1CCCCN1C(=O)c1cc(-c2cnc(-c3ccnn3C)nc2)cn1C (stereo unspecified)	none
Cc1ccc(C(=O)Nc2cc3c4c(c2)CC(=O)N4CCC3)cc1	USP28 inh 55.5 (no result: USP17 inh)
Cc1cc(F)ccc1NC(=O)Cn1ncc2ccccc21	none
Cc1ccc2c(c1)N(Cc1nc(-c3ccc(F)cc3)no1)C(=O)CO2	USP28 inh 51
CNc1nc2c(c(=O)n1-c1ccccc1)CCN(C(=O)c1ccc3ccccc3c1)C2	USP30 inh 42.7
COc1cccc(-c2cncc(C3CCCNC3)n2)c1 (stereo unspecified)	none
Cc1nc(C(C)C)ncc1C(=O)NCc1ccc2c(c1)OCO2	none
CC(C(=O)Nc1cccc2ccccc12)(C(F)(F)F)C(F)(F)F	none
CCc1cccc(NC(=O)c2nc3ccccc3n(C)c2=O)c1	USP28 inh 47.7, USP30 inh 85.7, USP17 inh 57.6
O=C(O)CC1(CC(=O)NCc2ccc(F)cc2)CCCCC1	none
O=C1c2ccccc2C2c3[nH]c4ccccc4c3C(c3ccc4c(c3)OCO4)CN12 (stereo unspecified)	USP17 inh 32.8
O=C(c1cnc(N2CCN(c3ncccn3)CC2)c2ccccc12)N1CCN(Cc2ccc3c(c2)OCO3)CC1	none
CC(C)n1cnc2nnc3ccc(C(=O)NCc4cccnc4)cc3c21	none
CCOC(=O)c1ccc(NC(=O)Cn2cnc3c(nc4n3CCCCC4)c2=O)cc1	USP30 inh 49
CCN1CCc2c([nH]c3ccccc23)C1c1c(O)n(-c2cccc(C)c2)c(=O)[nH]c1=O (stereo unspecified)	none
COc1ccccc1-c1nc(-c2cn(-c3ccccc3)nn2)no1	none
COc1ccc(NC(=O)CCc2nc3ccccc3c(=O)[nH]2)cc1	none
COc1ccc(CC(=O)Nc2cc(=O)[nH]c3nc(-c4ccco4)nn23)cc1	USP17 inh 33.9
COc1cccc(C2c3[nH]c4ccccc4c3C[C@@H]3C(=O)N(CC(O)c4ccccc4)CC(=O)N23)c1 (stereo partly specified)	USP8 block 31.5, USP28 inh 39.9, USP17 inh 45.4
Cc1onc(-c2ccccc2)c1CNC(=O)C1CCN(c2nccc(C(F)(F)F)n2)CC1	USP17 inh 76 (no result: USP28 inh, USP30 inh)
COc1ccc(C(=O)N2CC(C(=O)NCCc3ccc(F)cc3)C2)cn1	none
O=C1[C@H]2Cc3c([nH]c4ccccc34)C(c3cccc([N+](=O)[O-])c3)N2C(=O)CN1Cc1ccco1 (stereo partly specified)	USP17 inh 40.1
COc1ccccc1CNC(=O)CCCCn1c(=O)c2ccccc2n(CC(=O)Nc2ccc(C)cc2C)c1=O	USP8 block 45.6, USP30 inh 41.6, USP10 block 49.9
CCOc1ccc(-n2nnnc2CNC(=O)NCc2ccccc2)cc1	none
O=C(Cc1ccccc1C(=O)O)Nc1cccc2ccccc12	USP8 block 71.4
Cc1cc(C(=O)N2CCC(C(=O)Nc3ccc4c(c3)OCO4)CC2)c2ccccc2n1	none
Cn1nc(C2CCN(C(=O)Cc3cccc(F)c3)CC2)c2nccnc21	USP8 block 82.1, USP17 inh 33.7
CCc1ccc(NC(=O)CSc2ccc(-c3ccncc3)nn2)cc1	none
CC1CC(=O)Nc2cc(S(=O)(=O)Nc3ccc(F)cc3Cl)ccc2S1 (stereo unspecified)	none
Cc1cccc(NC(=O)Cn2cnc3c(c2=O)CCN(Cc2ccccc2)C3)c1	none
Cc1ccc(C(=O)N[C@@H](C)c2nnc3ccccn23)cc1	none
Cc1ccc(C(=O)c2cn(CC(=O)Nc3ccc(C(C)C)cc3)c3ccc(C)cc3c2=O)cc1	none (no result: USP28 inh, USP30 inh)
Cn1c(=O)c2c(-c3cccc(F)c3)c(Nc3ccccc3)oc2n(C)c1=O	USP28 inh 39
CC1CCN(S(=O)(=O)c2c[nH]c(-c3nnc(C(=O)N4CCCC4)o3)c2)CC1	USP30 inh 47
Cc1cc2c3c([nH]c2cc1S(=O)(=O)N1CCC(C)CC1)CCCC3=O	none
COc1ccc(/C=C/C(=O)Nc2c3c(nc4c2CCC4)CCCC3)cc1	USP30 inh 61.0, USP17 inh 37.9

Screening data as filed in PubChem BioAssay.
